PV pol inh – inhibitors of poliovirus RNA polymerase binding and polymerization; % elongation, % (compound at 16.7 µg/mL); AID 588519; 0.66% of 150,000 active; poliovirus polymerase elongation, fluorescence polarization; hits give low values; P03300; in the data active = % elongation below about 90%
MenB inh – blocks the Mycobacterium tuberculosis MenB enzyme; inhibition, % (concentration not given with the values); 0.43% of 100,000 active; MenB enzyme assay, absorbance read-out; P9WNP5; in the data active = inhibition above about 21%, passing the limit was not always enough
Mtb MbtI inh – blocks the Mycobacterium tuberculosis siderophore enzyme MbtI | P9WFX0 | purified MbtI enzyme, fluorescence intensity read-out | inhibition, % (concentration not given with the values) | 0.89% of 100,000 active | AID 493033; in the data active = inhibition mostly above about 56%, no sharp cut-off; inactive = mostly below about 77%
Target sequence (P9WFX0 whole entry, looked up): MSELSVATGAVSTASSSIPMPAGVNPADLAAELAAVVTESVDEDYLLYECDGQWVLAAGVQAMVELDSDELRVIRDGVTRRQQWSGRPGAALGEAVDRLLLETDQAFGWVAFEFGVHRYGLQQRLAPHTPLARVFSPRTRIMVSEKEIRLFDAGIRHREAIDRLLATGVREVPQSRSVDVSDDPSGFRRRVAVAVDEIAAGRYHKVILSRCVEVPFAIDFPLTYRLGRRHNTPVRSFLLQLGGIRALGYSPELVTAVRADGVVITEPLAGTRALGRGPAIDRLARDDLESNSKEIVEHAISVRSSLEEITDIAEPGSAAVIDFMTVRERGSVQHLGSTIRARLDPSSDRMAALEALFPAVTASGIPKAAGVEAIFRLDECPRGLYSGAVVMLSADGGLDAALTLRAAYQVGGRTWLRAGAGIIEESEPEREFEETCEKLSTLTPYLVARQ
AID504770 – E. coli YBA685 growth inhibition, screen for V. cholerae RctB inhibitors; 0.27% of 130,000 active; z-score (test concentration not listed); E. coli YBA685 rctB-dependent plasmid, OD600 growth, 3 h; hits give low values; in the data active = z-score below about -2, passing the limit was not always enough
An asterisk follows results filed as active; x = not tested or not shown; ! = not confirmed by another sample. Hits are enriched below; roughly 1.4% of the tested compounds scored in any of these assays.

SMILES	PV pol inh	MenB inh	Mtb MbtI inh	AID504770
O=C1CCCCCN1Cc1n[nH]c(=S)o1	82*	-28	74*	-0.5
O=c1nc(N2CCCCC2)ccn1-c1nc(-c2ccccc2)oc1-c1ccccc1	103	-1	-49	-1
N/C(=N\C(=S)Nc1ccccc1)N1CCOCC1	103	-26	-1	1.5
c1cncc(CNCCN2CCOCC2)c1	102	65*	-8	-0.2
COC(=O)CSc1nc(C)cc(N2CCOCC2)n1	104	-42	4	-0.8
C=COC(=O)CSc1nc(C)cc(C)c1C#N	86*	3	x	-0.25
CC1SC(=S)NN1c1ccccc1 (stereo unspecified)	98	x	88*	-0.7
Cn1nc(-c2ccc(CO)s2)cc1C(F)(F)F	x	x	x	-1.1
COCCN1Cc2cccc(C(=O)N(CC(=O)NC3CCCCC3)Cc3ccc4c(c3)OCO4)c2C1=O	106	-51	-5	-0.65
O=C(O)CCN1CCN(c2cccc(Cl)c2)CC1	101	-19	-8	-0.9
CCc1ccc(C2=CC(=O)C=CC2=O)cc1	102	2	43	-0.15
S=C(NCc1ccccc1)N1CCn2c(nc3ccccc32)C1	101	-30	-1	-0.85
CCCC(=O)c1ccc2[s+]c3ccccc3[n+](CCCN(C)C)c2c1	89*	-38	x	-0.6
C=CCn1c(C(C)Oc2ccc(Cl)cc2)n[nH]c1=S (stereo unspecified)	102	-14	65*	1.9
COC(=O)c1c(NC(=S)NCc2ccco2)sc2c1CCC(C)C2 (stereo unspecified)	101	-18	-3	-0.05
O=C(N/N=C/c1ccc(N2CCCCC2)cc1)c1cccnc1	102	-55	11	0.3
COc1cccc(NC(=O)Nc2cn(C)c(=O)c3ccccc23)c1	85*	-14	-29	0.1
CCOc1ccc(-n2c(SCC(=O)NC3CCCC3)nnc2-c2ccoc2C)cc1	100	36*	-4	-0.1
COc1cccc(C2=NN(C(=O)c3ccccc3Cl)C(c3ccco3)C2)c1 (stereo unspecified)	99	-31	15	1.2
CCc1nc(Nc2ccc(F)c(Cl)c2)c2c3c(sc2n1)CCCC3	85*	x	x	x
Cc1nc2sccn2c1-c1nc(-c2ccc(Br)o2)c(C(=O)c2ccc3c(c2)OCCO3)s1	107	4	98*	0.3
CCn1c(SCC(N)=O)nnc1-c1ccoc1C	104	-2	-12	-0.45
CCN(CC)C(=O)Oc1cc(COC)nc(-c2ccccc2)n1	x	x	x	-3*
COc1ccc(C=C2C(=O)NC(=S)NC2=O)cc1	104	-36	97*	-1
COc1ccc(CC(=O)n2[nH]c(=O)cc(C)c2=O)cc1OC	99	0	56*	-0.75
SMILES	PV pol inh	MenB inh	Mtb MbtI inh	AID504770
O=C(NCc1ccccc1)C1CCC1	102	-3	x	-0.45
C[N+](C)(Cc1ccccc1)Cc1ccccc1	107	-8	x	-0.45
O=C(CN1C(=O)c2ccccc2C1=O)c1ccc(Cl)cc1	6.0*	13	15	0.35
Oc1cc2c(cc1CN1CCc3ccccc3C1)CCC2	105	5	3	-1.1
CCS(=O)(=O)c1ccc2oc(SCC(=O)CSc3nc4cc(S(=O)(=O)CC)ccc4o3)nc2c1	110	45*	8	0.3
CCOC(=O)c1nnn(-c2nn3nnnc3c3ccccc23)c1C	100	32*	14	0.7
O=C(CCC(=O)c1ccc(Cl)cc1)OC1CCCCC1=O (stereo unspecified)	66*	-14	-12	-0.1
S=C1C=C(N2CCCCC2)CC(c2cccs2)S1 (stereo unspecified)	x	x	x	0.4
CN(CC(=O)Nc1ccc(N2CCOCC2)cc1)Cn1nc(Nc2ccccc2F)sc1=S	96	-31	99*	0.8
CC(C)Cc1cc(C(=O)O)nc(=O)[nH]1	99	38*	8	1.4
O=C1CC(Sc2cccs2)C(=O)N1c1ccccc1 (stereo unspecified)	x	x	x	-1.2
CN1C(=O)/C(=C/c2ccc(I)o2)C(=O)NC1=S	95	-116	83*	1.1
COc1ccc(CCNC(=O)c2ccc3c(c2)N(Cc2ccccc2)C(=O)c2ccccc2S3=O)cc1OC (stereo unspecified)	-15*	x	x	x
CC1=C/C(=N\OC(=O)Cc2ccccc2)C(C)=CC1=O	104	-135	3	-1.1
CCOC(=O)/C(C#N)=C/c1cn(CCC#N)nc1-c1ccccc1	100	-24	-3	-1.1
S=c1[nH]c2c(s1)sc1ccccc12	102	-83	91*	0.45
CSc1ncc(F)c(N(C)C)n1	102	-7	x	0.3
CN(C)c1nc(N)c(C#N)c(CC#N)c1C#N	80*	16	6	0.5
CN1C2CCC1CC(NC1CCCCC1)C2 (stereo unspecified)	80*	4	x	1.2
Cn1c(=O)[nH]c2c(nc(-c3ccccc3)n2C)c1=O	109	5	x	2.1
COC(=O)c1cc(=O)[nH]c(=S)[nH]1	81*	-29	88*	0.8
CCCCCSc1ncnc2c1sc1nc(N3CCOCC3)c3c(c12)CCCC3	105	x	x	x
CC1CCN(S(=O)(=O)c2ccc(S(=O)(=O)N3CCCN(Cc4ccccc4)C3)cc2)CC1	104	36*	0	1.4
S=c1[nH]c2c(s1)C1c3ccccc3OCC1CS2 (stereo unspecified)	99	-70	50	0.25
Cc1ccc(/C=C2\C(=O)Nc3ccc(Br)cc32)o1	104	-24	16	1.1
SMILES	PV pol inh	MenB inh	Mtb MbtI inh	AID504770
CCOC(OCC)n1c(=S)n(C(OCC)OCC)c2ccccc21	83*	-17	94*	0.75
N#CC(C#N)=NNc1ccccc1C(N)=O	101	-447	26	-3.6*
O=C(NCCN1CCOCC1)c1nc(-c2ccc(Cl)cc2)n2c1CCCCC2	103	-12	4	-2.6*
CC1CCN(c2nc3ccccn3c(=O)c2/C=N/NC(=O)c2ccccc2)CC1	103	9	-2	-0.95
CC(C)(C)c1ccc(O)c(N)c1	98	-23	99*	-0.05
CCn1cc(C(=O)O)c(=O)c2cc(F)c(N3CCN(C)CC3)cc21	104	11	11	-6.9*
C=CCN1C(=O)/C(=C\c2ccc(OCc3ccccc3C#N)cc2)C(=O)NC1=S	102	-56	74*	-0.35
CC1(C)CN(c2ccc(OCc3ccccc3)cc2)C1=O	x	x	x	0.5
CN1C(=O)NC(=O)/C(=C/c2ccc(F)cc2)C1=O	98	-60	11	0.65
COc1cc2nc(C)n(C(=S)S)c2cc1OC	78*	-25	10	0.6
COC(=O)c1c(NC(=O)CCCOc2ccc(C(C)(C)C)cc2)sc2c1C(C(=O)OC)CC2 (stereo unspecified)	62*	x	x	x
CSc1nc(-c2ccco2)nn1S(C)(=O)=O	100	-3	84*	2.5
C1=CCC2NC(C1)Cc1ccccc12 (stereo unspecified)	103	29*	-1	-0.25
COC(=O)Cc1[nH]n(-c2nc3ccccc3s2)c(=O)c1C(C)=O	107	-11	x	0.25
CNC(=O)Nc1ccccc1NC1=C(C(=O)OC)CSC1	80	15	69	-2.2*
CC(=O)N(C(C)=O)S(=O)(=O)c1ccc(N=NN(C)C)cc1	102	-17	x	-1.5
O=C(OCc1ccccc1)N1CCOCCN(C(=O)OCc2ccccc2)CCOCC1	100	-20	-24	-0.1
O=C(NC(=S)NCc1ccccc1)C1CCCC1	99	-24	76*	0
O=C(/C=C/N1CCOCC1)c1ccc(Cl)cc1	102	-1	5	-0.05

Screening results deposited in PubChem BioAssay by ICCB-Longwood Screening Facility, Harvard Medical School.
